M1 PAM = human CHRM1 positive allosteric modulation | activation, % at 3 µM | CHO-K1 hM1, Fluo-8 calcium fluorescence, ACh EC20; 0% = ACh EC20, 100% = maximal ACh | P11229 | hit rate 0.088% among 360,000; in the data active = activation above about 19%, passing the limit was not always enough
Target sequence (P11229 whole entry, looked up): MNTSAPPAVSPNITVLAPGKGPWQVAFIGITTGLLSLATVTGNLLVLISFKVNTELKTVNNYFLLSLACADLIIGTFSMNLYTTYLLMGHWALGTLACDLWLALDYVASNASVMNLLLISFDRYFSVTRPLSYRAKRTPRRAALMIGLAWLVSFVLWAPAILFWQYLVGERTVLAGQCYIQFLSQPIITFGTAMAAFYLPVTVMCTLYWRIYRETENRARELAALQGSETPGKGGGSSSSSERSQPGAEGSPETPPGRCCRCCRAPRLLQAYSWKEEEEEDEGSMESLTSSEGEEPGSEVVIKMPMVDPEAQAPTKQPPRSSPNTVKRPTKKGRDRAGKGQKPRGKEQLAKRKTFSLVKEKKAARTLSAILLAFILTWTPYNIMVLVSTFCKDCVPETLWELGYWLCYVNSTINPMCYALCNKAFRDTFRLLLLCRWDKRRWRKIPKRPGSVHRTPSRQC
CHO-K1 Ca antag = counter-screen for M1 antagonists: effect in parental CHO-K1 cells; inhibition, % at 3 µM; ATP-induced calcium, Fluo-8 fluorescence; AID 602250; hit rate 0.6% among 360,000;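 active = inhibition above a per-plate cutoff, the plate's mean sample inhibition plus 3 SD, cut at about 24% in these data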;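 also: 0% = DMSO plus EC80 ATP and 100% = DMSO alone without ATP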
CHO-K1 Ca ag = counter-screen for M1 agonists: effect in parental CHO-K1 cells. Fluo-8 calcium fluorescence; scaled to maximal ATP response, vehicle zero. activation, % at 3 µM. hit rate 0.48% among 360,000. AID 602248; in the data active = activation above about 15%;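 also: untransfected CHO-K1 host cells lacking M1 receptor as counterscreen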
M1 PAM parental = counter-screen for M1 PAMs: effect in parental CHO-K1 cells | ATP EC20, Fluo-8 calcium fluorescence; 0% at ATP EC20, 100% at ATP max | activation, % at 3 µM | hit rate 0.02% among 360,000 | AID 602247;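 active = activation above the run cutoff, the mean activation of all test compounds plus 3 SD, cut at about 40% in these data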;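 also: peak over basal fluorescence ratio in a 140 s read after ATP addition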
M1 antag = human CHRM1 antagonism | P11229 | inhibition, % at 3 µM | hit rate 1.3% among 360,000 | CHO-K1 hM1, Fluo-8 calcium fluorescence, ACh EC80 antagonist;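 active = percent inhibition above its own plate's cutoff, namely the mean of that plate's compound wells plus 3 SD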;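 also: peak over basal fluorescence ratio during 140 s after agonist addition; 0% = ACh EC80 plus DMSO and 100% = DMSO alone without agonist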
M1 ag = human M1 muscarinic receptor agonism. hit rate 0.33% among 360,000. P11229. AID 588814. CHO-K1 hM1, Fluo-8 calcium fluorescence, agonist mode; 0% DMSO, 100% acetylcholine EC100. activation, % at 3 µM;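 active = activation above the run's mean compound activation plus 3 SD, cut at about 16% in these data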;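 also: peak over basal fluorescence ratio within a 140 s kinetic read after compound addition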
The depositor's hits bear a star; nt = no result given. Hits are enriched below; roughly 2.3% of the tested compounds scored in any of these assays.

SMILES	M1 PAM	CHO-K1 Ca antag	CHO-K1 Ca ag	M1 PAM parental	M1 antag	M1 ag
CCOC(=O)c1nnc(-c2cccs2)nc1NC(C)C	10	25*	0	-5	-8	-2
COc1cc(/C=C/C(=O)CC(=O)/C=C/c2ccc(O)c(OC)c2)ccc1O	-20	29*	19*	-15	24	19*
NC(=O)CC(NC(=O)Cc1ccc(Br)cc1)c1ccc(NC2CCN(Cc3ccccc3)CC2)c([N+](=O)[O-])c1 (centres undefined)	-36	-5	0	10	43*	-13
CCCCN1CC(=O)N2[C@H](c3ccc(Cl)cc3)[C@@H]3C(=O)N(CC)C(=O)[C@@H]3[C@]2(C)C1=O	4	-10	1	8	-3	-2
Cc1ccc2c(c1)nnn2C1CCN(S(=O)(=O)c2cccc(S(=O)(=O)N(C)C)c2)CC1	-12	5	12	3	37*	3
CCCCC1(C)NC(=O)N(CC(=O)N2CCc3ccccc32)C1=O (centres undefined)	2	-20	-1	7	-1	-6
CCNC(=O)c1ccc(NC(=O)CC2SC(N3CCCC3)=NC2=O)cc1 (centres undefined)	28*	-7	0	9	-25	3
C/C(CC(=O)Nc1cccc(F)c1)=N\NC(=O)c1ccncc1	5	-12	1	8	-7	-1
Cc1ccc(-n2nc3c(=O)n(CCCC(=O)NCCN4CCN(C)CC4)nc(C)c3c2C)cc1	8	-6	-1	-11	-12	-6
CC(Oc1ccccc1)C(=O)Nc1ccc(S(=O)(=O)N2CCCC2)cc1 (centres undefined)	-4	0	3	-11	-7	-10
Cc1ccc(OCCC(=O)OCC(=O)c2c(N)n(CC(C)C)c(=O)n(C)c2=O)cc1	-16	1	12	-1	26	-2
O=C(COC(=O)c1ccc(Br)o1)Nc1ccc2c(c1)OCCO2	27*	-12	0	4	-20	0
CN(C)S(=O)(=O)c1cccc(COC(=O)c2cnccn2)c1	15	-14	1	17	-23	-7
CCc1nc2ccc(C(=O)N3CCCCC3)cn2c1N(C)CCCc1ccccc1	-25	-8	1	5	69*	-8
CCN(CC)c1ccc(/C=N/N2CCOCC2)cc1	11	-13	1	8	-8	-2
O=C(OCc1nc2ccccc2[n+]([O-])c1C(=O)c1ccccc1)c1ccco1	-7	24*	1	-19	14	-1
Nc1nc2ccccc2nc1N1CCCC1	4	-10	2	20	-6	-7
CC(=O)NC(c1ccccc1)c1nc(-c2cc(F)cc(F)c2)cs1 (centres undefined)	10	-5	0	11	-19	0
Cc1cccc(OC(=O)NCCOC(=O)N(O)c2ccc(Cl)cc2)c1	-8	24*	8	-5	21	4
COc1cc(/C=C2\SC(=S)N(NC(=O)c3ccccc3O)C2=O)ccc1O	-5	3	13	2	14	20*
Cc1c(OCC(=O)NCCN2CCOCC2)ccc2c1oc(=O)c1ccccc12	-5	1	17*	-17	7	3
Cc1cc(OCC(=O)Nc2ccc(N3CCCC3)cc2)cc(C)c1Cl	-22	-8	0	5	58*	-5
COc1ccc(C(=O)N2CCCC(C)(C(=O)NS(=O)(=O)C3CC3)C2)c(OC)c1 (centres undefined)	-5	-9	0	18	2	0
O=S1(=O)C[C@H](N2CCC(Cc3ccccc3)CC2)[C@@H](COCc2ccccc2)N1	1	7	2	6	8	-2
O=c1c2cc(Br)ccc2nc(-c2cccc(C(F)(F)F)c2)n1O	0	-26	8	18	-5	25*
SMILES	M1 PAM	CHO-K1 Ca antag	CHO-K1 Ca ag	M1 PAM parental	M1 antag	M1 ag
COc1ccc(CNc2ncnc3sccc23)cc1	-19	23	12	-19	31*	-1
COc1ccc(S(=O)(=O)N2CCOCC2)cc1Br	9	-8	4	18	0	-6
CCOC(=O)c1[nH]ncc1CN1CCCC(C(=O)c2ccc(SC)cc2)C1 (centres undefined)	-6	6	0	-4	3	-14
COc1ccc(Cl)cc1S(=O)(=O)n1nnc2ccccc21	2	28*	0	1	9	-2
O=C(CC(c1ccccc1)c1cc(Cl)ccc1O)N1CCCC1 (centres undefined)	-5	-11	12	24	4	-4
CCOc1cccc(/C=C(/C#N)c2nc3ccccc3[nH]2)c1OCC(=O)O	4	-3	1	14	-11	-1
CCOC(=O)NC(=O)/C(C#N)=N/Nc1ccc(F)cc1	-3	27*	1	-6	-2	0

Screens as filed in PubChem.
